The nature of assay [1]: qHTS assay to identify small molecule antagonists of the peroxisome proliferator-activated receptor gamma (PPARg) signaling pathway - cell viability counter screen (AID 743194). Further: nearly all actives have a fitted effect of over 55% in size. The following applies: Potency: co-treated with 50 nM rosiglitazone. The method in brief:
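Cytotoxicity counter screen in PPARg-bla HEK293H cells, same wells as reporter assay. Compounds plus 50 nM rosiglitazone (final) for 17 h at 37 C, then viability read by CellTiter-Glo luminescence.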
For orientation: In qHTS, concentration-response curves come from the screen itself.

Assay [2] can be described thus: qHTS assay for small molecule agonists of the antioxidant response element (ARE) signaling pathway (AID 743202; active means well fitted activation curve with a large enough effect in the signal ratio in the repeat runs, not every such curve was filed as active; inconclusive means weak or mixed curves, or effect the other way; inactive means no such curve, though single readings can be large or run the other way; the % refers to the signal ratio; further: potency means the concentration at half of the fitted maximal effect). The method in brief:
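ARE-bla HepG2 cells (beta-lactamase reporter under the antioxidant response element), plated 5 hours, then exposed to compounds 16 hours at 37 C. LiveBLAzer B/G FRET substrate added for 2 hours at room temperature; fluorescence intensity read.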

The nature of assay [3]: qHTS assay to identify small molecule agonists of the peroxisome proliferator-activated receptor delta (PPARd) signaling pathway - cell viability counter screen (AID 743211). Further: nearly all actives have a fitted effect of over 55% in size. Further: potency means the concentration at half of the fitted maximal effect. The method in brief: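 Counter screen for cytotoxicity run in parallel with the PPARd reporter screen. Beta-lactamase reporter HEK293H cells exposed to compounds 17 h; ATP-based CellTiter-Glo luminescence quantified viability.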

For assay [4], the system named is thyroid hormone receptor (rat, GH3 cells). Briefly: qHTS assay to identify small molecule agonists of the thyroid receptor (TR) signaling pathway (AID 743066; calls by dose curve).
A short description of assay [5]: qHTS assay to identify small molecule antagonists of the estrogen receptor alpha (ER-alpha) signaling pathway - cell viability counter screen (AID 743074; calls by dose curve;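 further: HEK293 cells carrying ER-alpha-UAS-bla reporter stimulated with 17beta-estradiol; nearly all actives have a fitted effect of over 45% in size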).
Assay [6] deals with Estrogen receptor (Homo sapiens) (UniProt P03372). Briefly: qHTS assay to identify small molecule agonists of the estrogen receptor alpha (ER-alpha) signaling pathway (AID 743075; calls by dose curve; further: potency means the concentration at half of the fitted maximal effect).
The target is the same in assay [7]. Briefly: qHTS assay to identify small molecule agonists of the estrogen receptor alpha (ER-alpha) signaling pathway using the BG1 cell line (AID 743079). Further: nearly all actives have a fitted effect of over 20% in size. Further: potency means the concentration at half of the fitted maximal effect. The note with it: BG1Luc4E2 cells, ERE-luciferase agonist, 22 h.
Assay [8] is described as follows: qHTS assay to identify small molecule antagonists of the estrogen receptor alpha (ER-alpha) signaling pathway using the BG1 cell line (AID 743080; calls by dose curve;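 further: BG1 cells stimulated with 17beta-estradiol alongside compound; nearly all actives have a fitted effect of over 25% in size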; further: potency means the concentration at half of the fitted maximal effect). The procedure, abridged:
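After 5 days in phenol-red-free 10% charcoal-stripped FBS medium, BG1-Luc-4E2 cells were seeded, left 24 h at 37 C, co-treated with compounds and 17beta-estradiol for 21.5 h, then assayed for viability and luciferase.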

Assay [9] is described as follows: qHTS assay to identify small molecule antagonists of the estrogen receptor alpha (ER-alpha) signaling pathway using the BG1 cell line - cell viability counter screen (AID 743081).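 Further: compound given together with 17beta-estradiol as the ER stimulus; nearly all actives have a fitted effect of over 45% in size.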
The next assay deals with Aromatase (Homo sapiens) (UniProt P11511). The experiment in a line: qHTS assay to identify aromatase inhibitors (AID 743083). Further: nearly all actives have a fitted effect of over 55% in size. Further: potency means the concentration at half of the fitted maximal effect.
Assay [10] is described as follows: qHTS assay to identify aromatase inhibitors - cell viability counter screen (AID 743084).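 Further: cells stimulated with testosterone during compound exposure; nearly all actives have a fitted effect of over 55% in size.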 Further: potency means the concentration at half of the fitted maximal effect.
The target in assay [11] is Aryl hydrocarbon receptor (Homo sapiens) (UniProt P35869). The experiment in a line: qHTS assay to identify small molecule that activate the aryl hydrocarbon receptor (AhR) signaling pathway (AID 743085). Further: nearly all actives have a fitted effect of over 15% in size. Further: potency means the concentration at half of the fitted maximal effect.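 On activation: HG2L7.5c1 human HepG2 liver cells with stably integrated DRE-driven firefly reporter.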 The procedure, abridged: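 Compounds were tested in HepG2 hepatocellular carcinoma cells harbouring a stably integrated luciferase gene under control of 20 DREs. Increased reporter signal after 24 h treatment at 37C was taken as AhR activation.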

Assay [12] can be described thus: qHTS assay to identify small molecule that activate the aryl hydrocarbon receptor (AhR) signaling pathway - cell viability counter screen (AID 743086).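 Further: HepG2 liver cells carrying the AhR DRE luciferase reporter; nearly all actives have a fitted effect of over 45% in size.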 The procedure, abridged: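 HepG2-AhR-luc (HG2L7.5c1) cells, 4000/well, treated 24 h at 37 C with compound; viability measured as CellTiter-Fluor fluorescence after 30 min in the same wells as the luciferase read.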

For assay [13], the target named is Peroxisome proliferator-activated receptor gamma (Homo sapiens) (UniProt P37231). The experiment in a line: qHTS assay to identify small molecule agonists of the peroxisome proliferator-activated receptor gamma (PPARg) signaling pathway (AID 743094; active means well fitted activation curve with a large enough effect in the signal ratio in the repeat runs, not every such curve was filed as active; inconclusive means weak or mixed curves, or effect the other way; inactive means no such curve, though single readings can be large or run the other way; the % refers to the signal ratio). The method in brief:
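Compounds dissolved in DMSO were added to PPARg UAS-bla HEK293H cells for 17 h at 37C, and reporter expression was quantified by fluorescence intensity after 1 h with LiveBLAzer B/G FRET substrate.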

Assay [14] shares this target. The experiment in a line: qHTS assay to identify small molecule antagonists of the peroxisome proliferator-activated receptor gamma (PPARg) signaling pathway (AID 743191; calls by dose curve; further: nearly all actives have a fitted effect of over 30% in size). The procedure, abridged:
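GeneBLAzer PPARg UAS-bla HEK293H cells, 5 h post-plating, exposed to compounds 17 h at 37C. LiveBLAzer B/G FRET substrate added for 1 h at room temperature; beta-lactamase reporter read by fluorescence intensity.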

The nature of assay [15]: qHTS assay for small molecule agonists of the antioxidant response element (ARE) signaling pathway - cell viability counter screen (AID 743203; calls by dose curve; further: nearly all actives have a fitted effect of over 55% in size). The procedure, abridged: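 Following 16 hrs of compound treatment at 37C, HepG2 cells with an ARE-controlled beta-lactamase gene were lysed with CellTiter-Glo. Luminescence was read after 30 min at room temperature.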
Assay [16] in a line: qHTS assay for small molecule activators of the heat shock response signaling pathway - cell viability counter screen (AID 743209). Further: nearly all actives have a fitted effect of over 50% in size. The procedure, abridged:
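Readout: CellTiter-Glo luminescence, 30 min at room temperature. System: HSE-bla HeLa cells, 1500/well, plated overnight. Treatment: compounds in DMSO, 5 h at 37 C.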

Assay [17] is described as follows: qHTS assay for small molecule activators of the heat shock response signaling pathway (AID 743210; active means well fitted activation curve with a large enough effect in the signal ratio in the repeat runs, with a control signal flat, not every such curve was filed as active; inconclusive means weak or mixed curves; the % refers to the signal ratio). The procedure, abridged: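 HSE-bla HeLa cells (beta-lactamase reporter under heat shock response elements), plated overnight, then exposed to compounds 5 h at 37 C; LiveBLAzer B/G FRET substrate added, 2.5 h at room temperature, fluorescence intensity read.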
Assay [18] has as its target Estrogen receptor (Homo sapiens) (UniProt P03372). The experiment in a line: qHTS assay to identify small molecule antagonists of the estrogen receptor alpha (ER-alpha) signaling pathway (AID 743069; active means well fitted curve in the direction sought with a large enough effect in the signal ratio in the repeat runs, not every such curve was filed as active; inconclusive means weak or mixed curves, or effect the other way; inactive means no such curve, though single readings can be large or run the other way; the % refers to the signal ratio). The method in brief: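 HEK293 ER-alpha-UAS-bla GripTite cells, held overnight in 2% charcoal-stripped FBS, 5,000 cells/well, preincubated 4 h, then compound plus 17beta-estradiol for 18 h at 37C. Beta-lactamase read by LiveBLAzer B/G FRET substrate, 2 h at room temperature.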

The structures appear in SMILES notation. Values joined by “and” are separate entries in the source; they are usually repeats but may differ in a detail not shown here. Equal values may be shown once. Where a structure was tested more than once in an assay, its records may differ in their call. Active and inactive are the calls of the source. Unless noted, the call rests on the fitted dose curve; in most records, active means well fitted curve in the direction sought with a large enough effect in the repeat runs; inconclusive means weak or mixed curves; inactive means no such curve, though single readings can be large; an effect the other way counts as inactive or inconclusive.
On the % scale 0 is the no-effect control and ±100 the full control effect.

Sequence of Estrogen receptor (Homo sapiens) (P03372 whole entry, looked up): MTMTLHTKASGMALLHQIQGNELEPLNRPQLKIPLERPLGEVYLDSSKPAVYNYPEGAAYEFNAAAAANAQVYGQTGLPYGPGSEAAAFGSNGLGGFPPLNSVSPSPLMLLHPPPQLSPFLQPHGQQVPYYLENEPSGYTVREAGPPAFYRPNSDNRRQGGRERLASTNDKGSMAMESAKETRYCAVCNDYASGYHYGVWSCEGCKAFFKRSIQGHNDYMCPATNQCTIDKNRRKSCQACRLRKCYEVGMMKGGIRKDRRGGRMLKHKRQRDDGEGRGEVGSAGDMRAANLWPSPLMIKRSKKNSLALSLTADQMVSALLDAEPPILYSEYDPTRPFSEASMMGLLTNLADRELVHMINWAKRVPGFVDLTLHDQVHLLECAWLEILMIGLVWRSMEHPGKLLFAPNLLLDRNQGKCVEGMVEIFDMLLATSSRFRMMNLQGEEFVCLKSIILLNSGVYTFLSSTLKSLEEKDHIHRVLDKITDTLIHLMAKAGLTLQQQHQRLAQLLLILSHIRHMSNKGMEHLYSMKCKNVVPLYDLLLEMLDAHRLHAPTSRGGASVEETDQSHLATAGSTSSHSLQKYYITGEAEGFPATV
Sequence of Aryl hydrocarbon receptor (Homo sapiens) (P35869 whole entry, looked up): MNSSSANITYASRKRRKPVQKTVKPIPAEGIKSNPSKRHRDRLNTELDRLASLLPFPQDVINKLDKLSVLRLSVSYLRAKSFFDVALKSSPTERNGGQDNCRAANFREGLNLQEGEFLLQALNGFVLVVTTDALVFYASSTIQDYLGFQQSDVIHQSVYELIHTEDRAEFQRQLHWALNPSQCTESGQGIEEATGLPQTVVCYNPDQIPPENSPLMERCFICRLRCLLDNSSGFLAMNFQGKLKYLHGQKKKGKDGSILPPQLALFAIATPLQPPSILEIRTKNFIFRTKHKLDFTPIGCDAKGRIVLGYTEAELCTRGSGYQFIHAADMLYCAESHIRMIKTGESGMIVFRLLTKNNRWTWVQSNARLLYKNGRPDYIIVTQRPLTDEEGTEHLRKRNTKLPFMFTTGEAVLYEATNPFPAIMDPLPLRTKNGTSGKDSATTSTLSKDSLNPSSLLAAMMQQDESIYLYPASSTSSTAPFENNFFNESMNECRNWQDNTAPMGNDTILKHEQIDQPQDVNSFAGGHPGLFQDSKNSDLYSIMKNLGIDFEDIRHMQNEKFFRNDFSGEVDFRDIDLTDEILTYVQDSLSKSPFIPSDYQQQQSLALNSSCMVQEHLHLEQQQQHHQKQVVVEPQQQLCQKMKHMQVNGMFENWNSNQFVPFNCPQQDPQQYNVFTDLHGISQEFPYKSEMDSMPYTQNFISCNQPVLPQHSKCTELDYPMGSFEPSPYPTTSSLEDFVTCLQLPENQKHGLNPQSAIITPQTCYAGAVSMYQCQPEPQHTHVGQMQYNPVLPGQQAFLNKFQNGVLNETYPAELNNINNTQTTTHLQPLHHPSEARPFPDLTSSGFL
Sequence of Peroxisome proliferator-activated receptor gamma (Homo sapiens) (P37231 whole entry, looked up): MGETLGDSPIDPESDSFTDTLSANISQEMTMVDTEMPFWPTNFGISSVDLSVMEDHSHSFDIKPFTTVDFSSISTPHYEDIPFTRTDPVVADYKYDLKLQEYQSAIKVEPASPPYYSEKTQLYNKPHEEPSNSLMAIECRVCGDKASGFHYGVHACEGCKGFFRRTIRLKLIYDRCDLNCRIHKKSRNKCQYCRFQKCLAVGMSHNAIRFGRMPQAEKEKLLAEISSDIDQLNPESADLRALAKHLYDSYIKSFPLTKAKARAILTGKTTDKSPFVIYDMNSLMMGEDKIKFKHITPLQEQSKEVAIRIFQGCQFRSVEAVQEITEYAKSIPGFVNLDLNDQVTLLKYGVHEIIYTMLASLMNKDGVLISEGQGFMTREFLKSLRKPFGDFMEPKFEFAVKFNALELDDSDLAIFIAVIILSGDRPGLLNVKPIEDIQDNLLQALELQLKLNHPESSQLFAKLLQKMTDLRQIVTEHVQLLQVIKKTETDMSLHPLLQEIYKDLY
Sequence of Aromatase (Homo sapiens) (P11511 whole entry, looked up): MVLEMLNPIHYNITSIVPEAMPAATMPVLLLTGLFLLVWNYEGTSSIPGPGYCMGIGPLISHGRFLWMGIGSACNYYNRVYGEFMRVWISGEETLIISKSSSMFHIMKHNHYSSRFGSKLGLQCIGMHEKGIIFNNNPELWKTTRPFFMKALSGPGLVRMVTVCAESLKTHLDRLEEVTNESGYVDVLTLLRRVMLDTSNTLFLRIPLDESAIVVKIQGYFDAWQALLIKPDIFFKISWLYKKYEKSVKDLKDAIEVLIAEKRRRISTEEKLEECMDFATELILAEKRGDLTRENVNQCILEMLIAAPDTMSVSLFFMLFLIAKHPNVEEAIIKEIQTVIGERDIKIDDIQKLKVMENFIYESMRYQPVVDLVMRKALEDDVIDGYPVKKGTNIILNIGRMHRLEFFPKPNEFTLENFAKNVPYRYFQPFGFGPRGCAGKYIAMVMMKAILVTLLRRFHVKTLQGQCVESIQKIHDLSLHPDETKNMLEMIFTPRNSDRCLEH

As for `O=C1OC(CCN2CCCCC2)OC1(c1ccccc1)c1ccccc1` (stereo not given), the Potency result in assay [1] and in assay [3] was “inactive” each time. Moreover, the Potency in [2] was 23.7 µM (active).
`COc1ccc2c(c1OC)CN1CCc3cc4c(cc3C1C2)OCO4` (stereo not given): the Potency entry (in [4]; in assay [6]; in assay [8]; in assay [9]; with Aromatase (Homo sapiens); in assay [10]) was “inactive” throughout. The Potency entry in assay [14], in assay [1], in assay [15] and in [16] was “inactive” throughout. Also, the compound was called inactive in assay [5], in [12], in assay [13] and in [17]. For the same compound, in assay [7] (at 32.5 µM (top of the series)), the activation is -4.85% (inactive). For the same compound, the Potency in assay [11] was 0.403 µM (active).
Turning to `COc1cc(OC)nc(NC(=O)NS(=O)(=O)c2ncccc2OCC(F)(F)F)n1`, the Potency result (in assay [18]; in [6]; in [8]; in assay [9]; in the assay with Aromatase (Homo sapiens); in assay [10]) was “inactive” throughout. For the same compound, the Potency entry in assay [14], in [1], in assay [2], in assay [15], in assay [16] and in assay [3] was “inactive” throughout. Moreover, the compound was classed as inactive in assay [5], in assay [12], in [13] and in assay [17].
As for `COC(=O)C1=CCCN(C)C1`, the Potency result (in [18]; in assay [6]; in assay [8]; in [9]; in the assay with Aromatase (Homo sapiens); in [10]) was “inactive” in each case. Further, the Potency entry in assay [11], in assay [1], in assay [2], in [15], in [16] and in [3] was “inactive” throughout. The result in [5], in assay [12], in assay [13] and in assay [17] was inactive. The activation in assay [7] (at 70.3 µM (top of the series)) was 0.989% (inactive).
As for `ClCCCN1CCN(c2cccc(Cl)c2)CC1`, the Potency result in [14] and in assay [3] was “inactive” each time. Besides, the Potency in assay [2] is 6.68 µM (active). Moreover, in [17], the result was inactive.
Take `CN1CCC(N(Cc2ccccc2)c2ccccc2)CC1`: the Potency result in [14], in assay [15] and in assay [16] was “inactive” throughout. Also, the outcome in assay [17] was inactive. In [3], the Potency was 26.6 µM (active).
Regarding `CC(C(=O)c1ccccc1)N(C)C` (stereo not given), the Potency entry in assay [1], in assay [2], in [15], in [16] and in assay [3] was “inactive” throughout. Besides, in [17], the result was inactive.
Consider `Cc1ccccc1CO[C@@H]1C[C@@]2(C(C)C)CC[C@]1(C)O2`, for which the Potency entry in [4], in assay [9], in assay [10], in [14], in assay [1] and in assay [2] was “inactive” in each case. The Potency entry in assay [15] and in assay [3] was “inactive” in each case. Besides, the outcome in assay [5], in assay [12], in assay [13] and in assay [17] was inactive.
For `CC1=C(C(=O)O)N2C(=O)[C@@H](N)[C@H]2SC1`, the Potency entry in assay [14], in [1], in [2], in assay [15], in assay [16] and in assay [3] was “inactive” throughout.
In the case of `C[C@H]1CCC[C@H](O)CCCCCc2cc(O)cc(O)c2C(=O)O1`, the Potency result in assay [18], in assay [9], in assay [11], in assay [16] and in assay [3] was “inactive” in each case. Further, the compound was classed as inactive in assay [5] and in assay [12]. Further, the Potency is 848 nM [inconclusive] (active) and 175 nM [inconclusive] (active) in assay [6]; 23.7 µM (active) in assay [8]; 61.6 µM (active) in the assay with Aromatase (Homo sapiens); 43.6 µM (active) in assay [10]. In addition, the activation was -0.266% (active) in [7] (at 70.3 µM (top of the series)) and -52.7% (active) in assay [7] (at 95 µM (top of the series)).
In the case of `ClCC(Cl)(Cl)Cl`, the Potency result (in assay [18]; in assay [6]; in assay [8]; in assay [9]; with Aromatase (Homo sapiens); in assay [10]) was “inactive” in each case. Besides, the Potency result in assay [11], in assay [14], in assay [1], in [2], in assay [15] and in assay [16] was “inactive” in each case. The Potency entry in [3] was “inactive”. Also, the result in assay [5], in assay [12], in assay [13] and in [17] was inactive. The activation in [7] (at 95 µM (top of the series)) was 9.47% (inactive).
Consider `CC(=O)CCc1ccc2c(c1)OCO2`, for which the Potency result (in assay [18]; in assay [6]; in assay [8]; in assay [9]; in the assay with Aromatase (Homo sapiens); in [10]) was “inactive” throughout. Also, the Potency result in [11], in [1], in assay [2] and in assay [3] was “inactive” each time. The compound was classed as inactive in assay [5], in [12], in assay [13] and in assay [17]. Further, the activation in [7] (at 70.3 µM (top of the series)) is 24.9% (inactive).
In the case of `CCN(CC)C(=O)[C@@H]1C=C2c3cccc4[nH]cc(c34)C[C@H]2N(C)C1`, the Potency result (in assay [4]; in [8]; with Aromatase (Homo sapiens); in assay [10]; in [1]; in assay [15]) was “inactive” each time. Further, the Potency result in assay [16] and in [3] was “inactive” each time. Moreover, the compound was called inactive in assay [5], in assay [12] and in assay [13]. Moreover, the Potency result in assay [6] is “inactive and 8.49 µM [inconclusive] (active)”; in assay [7] it was 0.944 µM (active). Moreover, the activation in assay [7] (at 260 µM (top of the series)) was -12% (inactive).
